# In PubChem BioAssay AID743382 (National Center for Advancing Translational Sciences (NCATS), 2014):
# Active and inactive are the calls of the source. The call rests on the fitted dose curve.
# Experiment: qHTS for Inhibitors of PI5P4K: BT474 Cell Proliferation Assay for Probe SAR
# Settings: CellTiter-Glo ATP luminescence, 72 h
# Source text: In addition to finding PI5P, we discovered the type II phosphatidylinositol 5-phosphate 4-kinase (PI5P4K) family (alpha, beta, gamma isoforms) that catalyze the conversion of PI5P to PI(4,5)P2. Alternatively, PI(4,5)P2 can also be synthesized through phosphatidylinositol-4-phosphate (PI4P) by the type I phosphatidylinositol 4-phosphate 5-kinases (PI4P5K). These PI5P4K enzymes therefore represent one way by which cells can regulate endogenous PI5P levels and play important roles in insulin signaling and in stress responses. […] A qHTS PI5P4K-alpha ADP-Glo assay was developed to identify specific modulators of human PI5P4K, phosphatidylinositol-5-phosphate 4-kinase (Type II PIPK). […]
# BT474 cells were cultured in DMEM with 10% FBS and plated in 1536-well white solid-bottom tissue-culture treated plates at a density of 500 cells per 5 microL well. […] After 72 hours of incubation at 37 degrees C 5% CO2 the level of ATo was measured using the Cell Titer Glo luciferase-coupled ATP detection system from Promega. This assays monitors cells by quantitating the amount of ATP present by luciferase, which in the presence of ATP converts pro-luciferin into the luminescent luciferin product. A compound that inhibits cell proliferation would result in a decrease in luminescence. […] The luminescence was read on a Viewlux (Perkin Elmer) plate reader.
row,Compound,Potency
1,O=C1Nc2ccc(C(=O)c3ccco3)cc2/C1=C/c1cc(Cl)c(O)c(Cl)c1,10.5 µM (active)
